Activity calls are given as the source filed them. How the source made its calls: active means hit-call score of the fitted dose curve at least 0.9, where 1 is the maximum; inactive means score below 0.9.
Experiments:
[1] = BSK_3C_VCAM1: BioMAP Diversity Plus: 3C Assay for Vascular cell adhesion molecule 1 (VCAM1) Biomarker Activity (AID 2282999); conditions: BioMAP 3C HUVEC, VCAM1 ELISA, cytokine-stimulated; actives raise or lower the signal
In short: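 Human umbilical vein endothelial cells (3C system), biomarker read by ELISA 24 h after dosing; bidirectional fit against DMSO baseline. Cytotoxicity tracked by SRB total-protein staining in parallel cultures at biomarker time.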

[2] = BSK_3C_Proliferation: Cell Proliferation Assessment in the BioMAP Diversity Plus: 3C Assay (AID 2283006); conditions: primary human endothelial cells (HUVEC);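 on AC50: potency may reflect either rise or fall in cell number versus DMSO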
In short: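 Subconfluent HUVEC (3C system) cultured with chemical; relative cell number read at 48 h by sulforhodamine B total-protein staining (0.1% SRB after 10% TCA fixation, 560 nm). Bidirectional fit relative to DMSO.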

[3] = read-out: E-selectin (Homo sapiens) (UniProt P16581); assay: BSK_3C_Eselectin: BioMAP Diversity Plus: 3C Assay for Eselectin Biomarker Activity (AID 2283015); conditions: primary human endothelial cells (HUVEC); actives raise or lower the signal
In short: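 ELISA read-out of E-selectin on endothelial monolayers after 24 h chemical treatment. Human umbilical vein primary cells served as the system, with DMSO defining baseline activity for bidirectional fitting.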

[4] = read-out: Matrix Metallopeptidase 1 (MMP1), MMP1 (gene 4312); assay: BSK_BE3C_MMP1: BioMAP Diversity Plus: BE3C Assay for Matrix Metallopeptidase 1 (MMP1) Biomarker Activity (AID 2283024); conditions: primary human bronchial epithelial cells; actives raise or lower the signal
In short: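 Human primary bronchial epithelial cells (BE3C system) dosed for 24 h; MMP-1 quantified by ELISA. Bidirectional fit against DMSO; cytotoxicity tracked in parallel cultures by SRB total-protein staining.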

[5] = BSK_3C_Vis: BioMAP Diversity Plus: 3C Assay for Morphology Visualization (AID 2283025); conditions: primary human endothelial cells (HUVEC);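 further: fitted both ways so gain or loss versus DMSO counts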;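 on AC50: light microscopy image of cell morphology used as background control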
In short: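 Human umbilical vein endothelial cell morphology was inspected by light microscopy 24 h after chemical dosing; scored bidirectionally relative to DMSO.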

[6] = BSK_BE3C_SRB: Viability Assessment in the BioMAP Diversity Plus: BE3C Assay (AID 2283028); conditions: primary human bronchial epithelial cells;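 on AC50: fitted both ways so AC50 may mark signal gain or loss versus DMSO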
In short: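 Cells (human bronchial epithelial, primary) are treated with chemicals, and after 24 h the parallel cultures are fixed in 10% TCA. These are then stained with 0.1% SRB and read at 560 nm. Gain or loss of signal is fitted relative to DMSO.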

[7] = read-out: Vascular endothelial growth factor receptor 2 (Homo sapiens) (UniProt P35968); assay: BSK_4H_VEGFRII: BioMAP Diversity Plus: 4H Assay for Vascular endothelial growth factor receptor 2 (VEGFR2) Biomarker Activity (AID 2283031); conditions: primary human endothelial cells (HUVEC); actives raise or lower the signal;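 on AC50: cell-surface VEGFR2 protein level quantified by ELISA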
In short: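 ELISA read-out of VEGFRII in primary human umbilical vein endothelium, taken 24 h after chemical treatment. Responses are expressed relative to DMSO, with bidirectional fitting.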

[8] = read-out: Human Leukocyte Antigen - DR isotype (HLADR), HLA-DRA (gene 3122); assay: BSK_BE3C_HLADR: BioMAP Diversity Plus: BE3C Assay for Human Leukocyte Antigen - DR isotype (HLADR) Biomarker Activity (AID 2283032); conditions: primary human bronchial epithelial cells; actives raise or lower the signal
In short: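 Human primary bronchial epithelial cells (BE3C system) exposed to compound for 24 hours; cell-surface HLA-DR measured by ELISA, fitted bidirectionally relative to DMSO. Total protein by SRB in parallel cultures tracked cytotoxicity.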

[9] = read-out: Vascular cell adhesion molecule 1 (VCAM1), VCAM1 (gene 7412); assay: BSK_4H_VCAM1: BioMAP Diversity Plus: 4H Assay for Vascular cell adhesion molecule 1 (VCAM1) Biomarker Activity (AID 2283033); conditions: primary human endothelial cells (HUVEC); actives raise or lower the signal
In short: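 Primary human umbilical vein endothelial cells, 4H stimulation system, treated for 24 h; cell-surface VCAM-1 quantified by ELISA. Bidirectional fitting against DMSO; cytotoxicity tracked by SRB total-protein staining in parallel cultures.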

[10] = read-out: Interferon-gamma inducible Protein 10 (IP10), CXCL10 (gene 3627); assay: BSK_BE3C_IP10: BioMAP Diversity Plus: BE3C Assay for Interferon-gamma inducible Protein 10 (IP10) Biomarker Activity (AID 2283034); conditions: primary human bronchial epithelial cells; actives raise or lower the signal
In short: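 Primary human bronchial epithelial cells, with IP-10 measured by ELISA 24 hours after chemical dosing. Bidirectional fit against DMSO; cytotoxicity checked by SRB total protein staining in parallel cultures.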

[11] = read-out: Transforming growth factor beta 1 (TGFb1), TGFB1 (gene 7040); assay: BSK_BE3C_TGFb1: BioMAP Diversity Plus: BE3C Assay for Transforming growth factor beta 1 (TGFb1) Biomarker Activity (AID 2283036); conditions: primary human bronchial epithelial cells; actives raise or lower the signal
In short: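 Primary human bronchial epithelial cells dosed with chemical; TGF-b1 measured by ELISA 24 h after dosing. Bidirectional curve fitting against DMSO negative control; SRB total-protein staining in parallel cultures gauged cytotoxicity.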

[12] = read-out: Urokinase-type plasminogen activator receptor (uPAR), PLAUR (gene 5329); assay: BSK_BE3C_uPAR: BioMAP Diversity Plus: BE3C Assay for Urokinase-type plasminogen activator receptor (uPAR) Biomarker Activity (AID 2283039); conditions: primary human bronchial epithelial cells; actives raise or lower the signal
In short: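 Primary human bronchial epithelial cells dosed for 24 h; uPAR quantified by ELISA with bidirectional fitting against DMSO. Overt cytotoxicity assessed in parallel cultures by SRB total-protein staining (0.1% SRB, 560 nm).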

[13] = read-out: Interleukin-6 (IL6), IL6 (gene 3569); assay: BSK_CASM3C_IL6: BioMAP Diversity Plus: CASM3C Assay for Interleukin-6 (IL6) Biomarker Activity for (AID 2283040); conditions: primary human coronary artery smooth muscle cells; actives raise or lower the signal
[14] = read-out: Monocyte Chemoattractant Protein-1 (MCP1), CCL2 (gene 6347); assay: BSK_CASM3C_MCP1: BioMAP Diversity Plus: CASM3C Assay for Monocyte Chemoattractant Protein-1 (MCP1) Biomarker Activity (AID 2283046); conditions: primary human coronary artery smooth muscle cells; actives raise or lower the signal
[15] = read-out: Interleukin-1 alpha (IL1a), IL1A (gene 3552); assay: BSK_LPS_IL1a: BioMAP Diversity Plus: LPS Assay for Interleukin-1 alpha (IL1a) Biomarker Activity (AID 2283080); conditions: primary human HUVEC with PBMC; actives raise or lower the signal
In short: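 ELISA read-out of IL-1 alpha from a human primary vascular co-culture (endothelium plus PBMC) under LPS, sampled 24 hours post-dosing. Activity was fitted in both directions relative to DMSO controls.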

[16] = read-out: Monocyte Chemoattractant Protein-1 (MCP1), CCL2 (gene 6347); assay: BSK_LPS_MCP1: BioMAP Diversity Plus: LPS Assay for Monocyte Chemoattractant Protein-1 (MCP1) Biomarker Activity (AID 2283081); conditions: primary human HUVEC with PBMC; actives raise or lower the signal;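 on AC50: secreted MCP-1 protein quantified by ELISA in culture supernatant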
In short: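 Human endothelial–PBMC co-cultures were dosed with chemical, then LPS-driven MCP-1 levels were quantified by ELISA at 24 h. Activity in either direction was fitted versus DMSO negative control.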

[17] = BSK_LPS_PGE2: BioMAP Diversity Plus: LPS Assay for Prostaglandin E2 (PGE2) Biomarker Activity (AID 2283082); conditions: primary human HUVEC with PBMC; actives raise or lower the signal;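 on AC50: secreted prostaglandin E2 measured by ELISA in LPS-stimulated co-culture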
In short: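 HUVEC plus human PBMC co-culture stimulated with LPS; secreted PGE2 quantified by ELISA 24 h after chemical dosing. Activity fitted bidirectionally against DMSO baseline; parallel SRB staining (0.1% SRB after 10% TCA fixation, 560 nm) flags overt cytotoxicity.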

[18] = read-out: Tumor necrosis factor (Homo sapiens) (UniProt P01375); assay: BSK_LPS_TNFa: BioMAP Diversity Plus: LPS Assay for Tumour Necrosis Factor alpha (TNFa) Biomarker Activity (AID 2283085); conditions: primary human HUVEC with PBMC; actives raise or lower the signal
In short: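 Human umbilical vein endothelial cells co-cultured with PBMC and stimulated with LPS. TNFa was measured by ELISA 24 h after chemical dosing, fitted bidirectionally relative to DMSO.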

[19] = read-out: Monocyte Chemoattractant Protein-1 (MCP1), CCL2 (gene 6347); assay: BSK_SAg_MCP1: BioMAP Diversity Plus: SAg Assay for Monocyte Chemoattractant Protein-1 (MCP1) Biomarker Activity (AID 2283090); conditions: primary human HUVEC with PBMC; actives raise or lower the signal
In short: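 MCP-1 levels in the endothelial–PBMC SAg co-culture were quantified by ELISA at 24 h post-dosing; both increases and decreases versus DMSO scored. Cytotoxicity monitored by SRB total protein in parallel cultures.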

[20] = read-out: Monokine induced gamma interferon (MIG), CXCL9 (gene 4283); assay: BSK_SAg_MIG: BioMAP Diversity Plus: SAg Assay for Monokine induced gamma interferon (MIG) Biomarker Activity (AID 2283092); conditions: primary human HUVEC with PBMC; actives raise or lower the signal
In short: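 ELISA readout of MIG/CXCL9; primary human umbilical vein endothelial cells co-cultured with peripheral blood mononuclear cells; 24 h post-dose; gain/loss fit vs DMSO baseline.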

Measured: AC50

Chain of Tumor necrosis factor (Homo sapiens) (P01375 whole entry, looked up): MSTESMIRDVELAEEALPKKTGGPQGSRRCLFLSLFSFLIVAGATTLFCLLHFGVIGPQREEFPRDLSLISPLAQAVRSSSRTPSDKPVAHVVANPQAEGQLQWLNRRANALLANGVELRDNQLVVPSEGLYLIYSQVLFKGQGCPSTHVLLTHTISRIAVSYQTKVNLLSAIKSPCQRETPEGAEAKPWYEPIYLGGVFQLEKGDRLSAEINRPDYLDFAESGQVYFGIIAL
Chain of E-selectin (Homo sapiens) (P16581 whole entry, looked up): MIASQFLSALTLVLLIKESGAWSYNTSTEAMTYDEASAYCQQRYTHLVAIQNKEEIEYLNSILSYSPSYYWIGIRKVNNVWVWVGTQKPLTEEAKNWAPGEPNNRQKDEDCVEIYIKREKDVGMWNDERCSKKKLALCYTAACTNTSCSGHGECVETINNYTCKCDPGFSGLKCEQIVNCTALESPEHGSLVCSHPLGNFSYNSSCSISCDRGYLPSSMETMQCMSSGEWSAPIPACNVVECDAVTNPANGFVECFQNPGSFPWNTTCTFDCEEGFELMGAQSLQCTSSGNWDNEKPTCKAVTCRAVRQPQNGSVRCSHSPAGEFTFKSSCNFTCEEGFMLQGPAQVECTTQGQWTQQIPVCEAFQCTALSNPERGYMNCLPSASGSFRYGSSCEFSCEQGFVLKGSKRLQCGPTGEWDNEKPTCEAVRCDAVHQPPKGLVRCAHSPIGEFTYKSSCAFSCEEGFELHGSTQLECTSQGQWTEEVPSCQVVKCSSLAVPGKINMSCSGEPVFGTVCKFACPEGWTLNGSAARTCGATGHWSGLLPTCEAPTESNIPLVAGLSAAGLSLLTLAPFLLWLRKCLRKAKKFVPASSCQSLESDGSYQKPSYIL

CC(C)CCCCCCCOC(=O)c1ccccc1C(=O)OCCCCCCCC(C)C
inactive: all assays above

CCC(C)c1cc([N+](=O)[O-])cc([N+](=O)[O-])c1OC(=O)C=C(C)C (centres undefined)
inactive: [13] | [14]
active: [1] 20 µM | [2] 11.2 µM | [3] 14.4 µM | [4] 34.2 µM | [5] 14.5 µM | [6] 32.5 µM | [7] 8.71 µM | [8] 11.8 µM | [9] 9.17 µM | [10] 8.21 µM | [11] 3.97 µM | [12] 32.8 µM | [15] 20 µM | [16] 13.4 µM | [17] 5.41 µM | [18] 34.5 µM | [19] 12.6 µM | [20] 35 µM

CC(C)(C)C(O)C(Oc1ccc(-c2ccccc2)cc1)n1cncn1 (centres undefined)
active: [2] 31 µM | [3] 29.9 µM | [5] 37.6 µM | [7] 34.7 µM | [9] 31.5 µM | [10] 6.71 µM | [13] 30.9 µM | [14] 29.2 µM
inactive: all other assays above

CCc1cc(C)cc(CC)c1-c1c(OC(=O)C(C)(C)C)n2n(c1=O)CCOCC2
active: [3] 5.7 µM | [8] 3.97 µM | [9] 9.41 µM
inactive: all other assays above

Nc1ccc(-c2ccc(N)c(N)c2)cc1N
active: [3] 8.29 µM
inactive: all other assays above

O=C1C(Cl)=C(Cl)C(=O)C(Cl)=C1Cl
inactive: [6] | [11] | [17]
active: [1] 11.9 µM | [2] 5.26 µM | [3] 10.3 µM | [4] 33.9 µM | [5] 4.54 µM | [7] 34.3 µM | [9] 13.5 µM | [10] 33.2 µM | [12] 29.2 µM | [13] 20 µM | [14] 20 µM | [15] 14 µM | [16] 30.8 µM | [18] 30.9 µM | [19] 37.9 µM | [20] 36.2 µM

Reference: PubChem BioAssay (EPA / NIEHS)
